Bioassay records: PubChem, National Center for Advancing Translational Sciences (NCATS)
WRN helicase inh = inhibitors of human WRN helicase; Q14191; actives 0.46% (n = 360,000); WRN helicase unwinding, fluorescent forked duplex, kinetic; Potency, µM (titrated, usually from 114 µM), without a hit: top-dose activity change, negative = inhibition, usual class: inhibitors; also: potency is read from the fitted curve at half-maximal effect; nearly all actives have a fitted effect of over 55% in size
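Screening of the MLSMR collection measured strand separation of a quenched forked DNA duplex (100 nM) by 20 nM WRN with 2 mM ATP, all final. Compounds were preincubated with enzyme 15 min at room temperature.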
APE1 inh-1 = APE1 (human) endonuclease inhibition | P27695 | AID 2517 | recombinant APE1, TAMRA/BHQ-2 abasic DNA cleavage fluorescence | actives 0.35% (n = 350,000) | Potency, µM (titrated, usually from 65.8 µM), without a hit: at the highest dose activity change, negative = inhibition, actives largely listed as inhibitors;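 also: potency is read from the fitted curve at half-maximal effect; plate controls were vehicle for no effect and reference inhibitor for full effect; nearly all actives have a fitted effect of over 55% in size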
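Substrate: short duplex with […] THF abasic site, 5'-TAMRA and 3'-BHQ-2, 50 nM final. APE1 at 0.75 nM, preincubated 15 min RT with compound. Fluorescence increase from first to third read measured activity.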
RECQ1 inh = RECQ1 (human) helicase inhibition. P46063. RECQ1 DNA unwinding, red fluorescence kinetic read. Potency, µM (series often up to 57.3 µM), without a hit: at the highest dose activity, negative = inhibition, actives largely listed as inhibitors. actives 0.54% (n = 240,000). AID 2549;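 also: potency is read from the fitted curve at half-maximal effect; plate controls were vehicle for no effect and no enzyme for full effect; nearly all actives have a fitted effect of over 30% in size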
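50 nM RECQ1T1 preincubated 15 min with compound in Tris pH 8.0 buffer with MgCl2, DTT, Tween-20 and 2.5 ug/ml poly(dI-dC); started with 200 nM TAMRA/BHQ-2 forked duplex and 2 mM ATP. Unwinding read as fluorescence (525/598 nm), two reads 2 h apart.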
PI5P4Ka inh = inhibitors of human PI5P4K alpha | actives 1.2% (n = 330,000) | PI5P4Kalpha enzyme, ADP-Glo luminescence, 60 min; hits give low values | max response, %; active = max response of -50% or lower; inconclusive = between -30% and -50%; inactive = -30% or higher; also: value at the top dose of about 77 µM
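qHTS, 1536-well: enzyme/substrate mix, compound by pin tool, 5 microM ATP final; RT 60 min; ADP-Glo reagents 1 (45 min) then 2 (30 min); luminescence.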
BLM inh = blocks DNA unwinding by human BLM helicase. AID 2528. P54132. Potency, µM (highest dose often 56.1 µM), inactives show top-dose activity change, negative = inhibition, usual class: inhibitors. recombinant BLM DNA unwinding, fluorescence dequenching. actives 0.2% (n = 350,000);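 also: potency is read from the fitted curve at half-maximal effect; plate controls were vehicle for no effect and no enzyme for full effect; nearly all actives have a fitted effect of over 35% in size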
FEN1 inhibitor = blocks human flap endonuclease 1 | P39748 | Recombinant FEN1 flap cleavage, fluorescence, 15 min | Potency, µM (top dose mostly 114 µM), for inactives: top-dose activity change, negative = inhibition, most hits filed as inhibitors | actives 0.35% (n = 390,000) | AID 588795; also: potency is read from the fitted curve at half-maximal effect; nearly all actives have a fitted effect of over 65% in size
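Steps: FEN1 (10 nM) dispensed; compound added by pin tool; 15 min at room temperature; substrate added to 50 nM final; reads at 0 min and 15 min; data normalized and fitted (four-parameter Hill).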
APE1 dye cs = counter-screen for APE1 inhibitors: DNA dye displacement; shares compounds with APE1 inh-1; DNA fluorescent dye displacement counterscreen, fluorescence; Potency, µM (highest dose often 28.5 µM), without a hit: at the top dose activity change, negative = inhibition, hits mostly inhibitors; actives 7% (n = 480); AID 2564;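 also: loss of thiazole orange fluorescence as the dye is displaced from duplex DNA; potency is read from the fitted curve at half-maximal effect; 0% = ThO with dsDNA and no compound and -100% = ThO without dsDNA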
EndoIV counter = Endo IV (E. coli) inhibition counter-screen. Potency, µM (doses to about 27.1 µM), for the others: top-dose activity change, negative = inhibition, usual class: inhibitors. actives 4% (n = 560). shares compounds with APE1 inh-1. E. coli Endo IV, fluorogenic AP-site DNA cleavage;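 also: potency is read from the fitted curve at half-maximal effect; plate controls were uninhibited enzyme wells for no effect and no enzyme buffer wells for full effect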
APE1 inh-2 = APE1 (human) endonuclease inhibition, confirmation | shares compounds with APE1 inh-1 | AID 2572 | actives 44% (n = 750) | purified APE1, fluorogenic abasic-site DNA cleavage | Potency, µM (highest dose often 57.1 µM), for inactives: at the highest dose activity change, negative = inhibition, most hits filed as inhibitors; also: potency is read from the fitted curve at half-maximal effect; nearly all actives have a fitted effect of over 30% in size
APE1 FP inh = compounds that displace a DNA probe from human APE1; shares compounds with APE1 inh-1; AID 2573; actives 7% (n = 480); Potency, µM (series often up to 28.5 µM), for the others: at the highest dose activity, negative = inhibition, hits mostly inhibitors; APE1 binding to TAMRA-labelled double-stranded DNA, fluorescence polarization displacement; also: potency is read from the fitted curve at half-maximal effect
* hit, by the source's call; i = inactive; ? = inconclusive; nt = no result given; ! = a repeat was not active; [ ] = another dose, or the depositor's remark. Rows were chosen to be rich in hits. Some 1.5% of all compounds tested hit in one or more screens of this group. Unless noted, calls follow the shape of the dose curve; as a rule, active = well fitted curve in the direction sought with a large enough effect; inconclusive = small, poorly fitted or top-dose-only effect, or another doubt; inactive = no such curve, though single readings can be large; an effect the other way counts as inactive or inconclusive. Unless noted, % is scaled to controls: 0 for no effect and ±100 for the full control effect.

SMILES	WRN helicase inh	APE1 inh-1	RECQ1 inh	PI5P4Ka inh	BLM inh	FEN1 inhibitor	APE1 inh-2	others
CC(C)C(C(=O)O)N1C(=O)/C(=C/C=C/c2ccco2)SC1=S (configuration not stated)	3.5µM*	1.6µM*	?	-94*	?	18µM*	2.5µM*	APE1 dye cs=4%;EndoIV counter=22%;APE1 FP inh=-61%
Cc1sc2ncnc(SCC(=O)NC(=O)NCc3ccco3)c2c1C	-27%	28µM*	?	nt	-27%	-20%	?	APE1 dye cs=15%;EndoIV counter=-1%;APE1 FP inh=20%
CCc1ccccc1NC(=O)Cn1c(=O)n(-c2ccc(C)c(C)c2)c(=O)c2oc3ccccc3c21	nt	nt	nt	nt	4%	16%	nt
Cc1nc(-c2ccc(O)c(O)c2)cs1	-16%	3.2µM*	?	-7	0%	-1%	-8%[24.4 µM]	APE1 dye cs=1%;EndoIV counter=183%;APE1 FP inh=-3%
COc1cccc(N2CC(O)=C(c3nc4ccccc4c(=O)[nH]3)C2=N)c1	-7%	-3%	6%	nt	-8%	-20%	nt
COc1ccc2c(c1OC)C(=O)OC2	1%	-8%	-1%	5	-6%	24%	nt
NC(=O)C1CCN(c2nc(-c3cccc4ccccc34)cs2)CC1	nt	-16%	nt	nt	nt	nt	nt
CS(=O)(=O)C1=NSC2=NC(=O)/C(=C\c3cccn3-c3ccc(Cl)cc3)C(=N)N21	-27%[57.1 µM]	?	-20%	-81*	?	-18%	14µM*
CCOC(=O)c1cc(C)n(CC2CCC(C(=O)Nc3ccc(C)cc3)CC2)c1C (configuration not stated)	nt	nt	nt	nt	-11%	-7%	nt
CC(C)[N+](C)(CCOC(=O)C1c2ccccc2Oc2ccccc21)C(C)C	5%	8.9µM*!	?	-12	10%	-7%	-34%	EndoIV counter=-7%[57.1 µM]
NC(=O)c1oc2ccccc2c1NC(=O)c1nc2ccccc2s1	-11%	-2%	-2%	-7	-13%	6%	?
C=C(C)C(=O)OCCCCCCOc1ccc(C(=O)O)cc1	-10%[57.1 µM]	-3%	-4%	nt	-16%	-4%	?
Nc1cc(C(=O)O)ccc1Sc1ccccc1C(=O)O	-3%	?	28%	?	6%	-6%	-10%
COc1ccc(-c2ccc(SCC(=O)Nc3nccs3)nn2)cc1OC	-26%	10%	i	7	0%	0%	40µM*
NC(=O)Cn1c(O)c(N=NC(=O)CNC(=O)/C=C/c2ccccc2)c2ccccc21	3%	15%	nt	3	-11%	15%	nt
Cc1nc(-c2ccc(S(=O)(=O)N(C)Cc3ccccc3)cc2)co1	nt	nt	nt	nt	-4%	10%	nt
CC1(C)Oc2cc(N)c([N+](=O)[O-])cc2O1	-7%	32µM*	-5%	2	3%	0%	-8%[24.4 µM]	APE1 dye cs=-8%;EndoIV counter=0%;APE1 FP inh=2%
COc1ccc2c(c1)c(=O)oc1cc(OCC(=O)NC3CCCCC3)ccc12	-12%[11.6 µM]	11µM*	-13%	nt	-14%	-3%	5.6µM*	APE1 dye cs=-11%;EndoIV counter=-2%;APE1 FP inh=-29%
Cc1ccc(N2NC(=O)/C(=C/c3ccc(-c4ccc(Cl)c(C(=O)O)c4)o3)C2=O)cc1	?	1%	-3%	?	-3%	2%	nt
C[C@@H]1OC(OC2CC[C@@]3(C)C(CC[C@@]4(C)C3CC=C3C5CC(C)(C)CC[C@]5(C(=O)OC5OCC(O)[C@@H](O)[C@@H]5OC5O[C@@H](C)[C@H](O[C@H]6OC(CO)C(O)C(O)C6O)C(O)C5O)C(O)C[C@@]34C)C2(C)C)C(O)C(O)[C@H]1OC1OCC(O)C(O)[C@H]1O (some centres not stated)	nt	28µM*	-17%	nt	0%	nt	32µM*	APE1 dye cs=-1%[57.1 µM];EndoIV counter=0%[57.1 µM];APE1 FP inh=8%[57.1 µM]
CN(Cc1nc(-c2ccc(Cl)cc2)no1)S(=O)(=O)c1ccccc1	nt	nt	nt	nt	-6%	17%	nt
Cc1ccc2nc(N3C(=O)C(O)=C(C(=O)c4ccco4)C3c3ccc(O)cc3)sc2c1 (configuration not stated)	nt	-14%	nt	nt	-13%	nt	nt
O=c1ccn(CCc2c[nH]c3ccccc23)c2c1CCCC2	-22%	0.079µM*	-2%	-6	8%	4%	-7%[24.4 µM]	APE1 dye cs=-5%;EndoIV counter=-5%;APE1 FP inh=4%
Cc1ccc(CNc2ncc(N3CCCCC3)cn2)cc1	nt	13%	nt	nt	nt	nt	nt
NC1=NC(=O)/C(=C/c2cccc(-c3ccc(S(N)(=O)=O)cc3)c2)S1	2%	18%	nt	?	-3%	-7%	nt
SMILES	WRN helicase inh	APE1 inh-1	RECQ1 inh	PI5P4Ka inh	BLM inh	FEN1 inhibitor	APE1 inh-2	others
CC1CCCC(C)N1S(=O)(=O)c1ccc(Cl)cc1 (configuration not stated)	-2%	-4%	nt	2	-4%	38%	nt
C=C(C)C(=O)Nc1cccc(C2=NOC3(C2)C[C@@H](C(N)=O)N(C(=O)CCCCC)C3)c1 (some centres not stated)	40µM*	?	25µM*	?	-12%	25µM*	40µM*
COc1cccc(/C=C2\SC(=O)NC2=O)c1OCc1ccc(C(=O)O)cc1	-9%	?	i	-87*	-1%	-2%	-22%
CC(C)(C)NC(=O)c1cc(F)c(F)cc1Cl	2%	7.1µM*	i	3	-14%	4%	?	APE1 dye cs=-8%;EndoIV counter=4%;APE1 FP inh=-6%
CCC(C)C(=O)OCC1(c2ccc(C)cc2OC(=O)C(C)C)CO1 (configuration not stated)	1%	?	-14%	-2	-12%	-9%	11µM*	APE1 dye cs=?;EndoIV counter=-9%;APE1 FP inh=?
C=CC1=C(C(=O)O)N2C(=O)[C@@H](NC(=O)/C(=N\OCC(=O)O)c3csc(N)n3)[C@@H]2SC1	nt	nt	-2%[25.9 µM]	nt	-3%[21.4 µM]	nt	13µM*	APE1 dye cs=-4%;EndoIV counter=25%;APE1 FP inh=2%
Cc1ccc2ccc(C(Nc3ccccn3)c3ccccc3)c(O)c2n1 (configuration not stated)	-4%	-11%	-18%	-14	-7%	-23%	nt
O=C(CSc1nnc(-c2ccccc2)n1Cc1ccccc1)N1CCOCC1	-6%	8%	3%	7	-3%	10%	nt
CCc1cc2c(=O)c(-c3nc4ccccc4n3C)coc2c(CN2CCN(C)CC2)c1O	3%	?	?	2	-12%	2%	?
CCc1ccc(-n2c(=O)c3cccnc3n2CC(=O)NCc2ccccc2)cc1	nt	nt	nt	nt	-8%	13%	nt
CNc1ccc(C=C2c3ccccc3-c3ccccc32)cc1	nt	nt	nt	nt	nt	-22%	nt
CC1CCN(Cc2c(O)ccc3c2O/C(=C\c2ccco2)C3=O)CC1	?	3%	-2%	-15	-1%	4%	nt
NC(=O)C1CCCN1C(=O)C(Cc1cnc[nH]1)NC(=O)C1CCC(=O)N1 (configuration not stated)	nt	-4%	-16%	nt	-3%	nt	nt
